The panel holds about 83,000 compounds, 20% with a hit somewhere; the sample as a whole holds those more often.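 For each line, cells grew in 96-well plates with the test compound present at a single concentration for 48 hours.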 Values without a mark were called inactive. Active and inactive are the calls of the source. How the source made its calls: active means growth percent below 10; inactive means the rest.

Holding throughout (assay): NCI-60 one-dose screen, 48 h (100 = growth as untreated, 0 = no growth, -100 = all killed)
What all share (settings): 10 µM unless noted

Assay [1] deals with DU-145 prostate.
For assay [2], the system named is K-562 leukemia.
Assay [3] relates to MALME-3M melanoma.
Assay [4] has as its system MDA-MB-231 breast.
The subject of assay [5] is RXF 393 renal.
The test system of assay [6] is SF-268 CNS.
The test system of assay [7] is SF-295 CNS.
In assay [8] the test system is SF-539 CNS.
Assay [9] deals with UACC-257 melanoma.
Assay [10] relates to HCT-15 colon.
In assay [11] the test system is HT29 colon.
For assay [12], the system named is SNB-75 CNS.
Assay [13] concerns SNB-19 CNS.
Assay [14] deals with U251 CNS.
Assay [15] deals with PC-3 prostate.
The test system of assay [16] is SK-MEL-5 melanoma.
For assay [17], the system named is UACC-62 melanoma.
Assay [18] has as its system LOX IMVI melanoma.
Assay [19] relates to SK-MEL-28 melanoma.

For `CCOC(=O)c1ccccc1-c1c2ccc(=[N+](C)C)cc-2oc2cc(N(C)C)ccc12`, the growth in assay [1] is 25.3%; in assay [2], 10.2%; in assay [3], 28.2%; in [4], 11.7%; in assay [5], 18.4%; in assay [6], 20.8%. In addition, the growth in [7] is -26.9% (active); in assay [8] it was -5.48% (active); in assay [9], 5.13% (active); in [10] it was 70.2%; in [11] it was -0.175% (active); in assay [12] it was 7.68% (active). The growth is 18.2% in [13]; 14.6% in assay [14]; 5.32% (active) in assay [15]; -68.1% (active) in assay [16]; 9.47% (active) in [17]; 94.6% in assay [18]. In assay [19], the growth was 32%.

In the case of `CCCCCCCCCCCCCCCCCC1=NC(C)(C)CN1CC(C)O` (stereo not drawn), the growth in assay [1] was 34.5%; in assay [2] it was -25.7% (active); in assay [3], 97.4%; in assay [4], -9.03% (active); in assay [5], 66.4%; in [6] it was 14.6%. The growth in [7] is 95.9%; in assay [8] it was 19.9%; in [9], 103%; in assay [10], 10.3%; in assay [11], -4.49% (active); in [12], 97.8%. Also, the growth in [13] is 85.3%; in assay [14] it was 74%; in assay [15], 53.4%; in [16], 100%; in [17] it was 105%; in [18], -83.1% (active). In assay [19], the growth was 105%.

As for `Cc1c(CN)cc(-c2ccc(Cl)cc2)n1-c1ccccc1`, the growth is 89.2% in [1]; 66.1% in assay [2]; 107% in [3]; 87.1% in assay [4]; 84.6% in assay [5]; 86.4% in assay [6]. The growth was 87.7% in assay [7]; 93.7% in assay [8]; 91.1% in [9]; 80.9% in assay [10]; 103% in assay [11]; 78.5% in [12]. Further, the growth in assay [13] was 84.7%; in assay [14] it was 79.9%; in assay [15], 89.4%; in assay [16], 82.4%; in assay [17] it was 57%; in [18], 67%. Also, in assay [19], the growth was 114%.

With `NS(=O)(=O)c1ccc(C(=O)NN2C(=O)c3c(Br)c(Br)c(Br)c(Br)c3C2=O)cc1`, the growth in assay [1] was 103%; in [2], 102%; in assay [3], 98.7%; in assay [4] it was 101%; in assay [5], 110%; in assay [6] it was 95.5%. The growth was 98.2% in assay [7]; 96.9% in assay [8]; 100% in [9]; 99.5% in assay [10]; 109% in [11]; 77.8% in [12]. The growth in assay [14] is 98%; in [15], 100%; in [16], 103%; in assay [17] it was 99.5%; in assay [18], 95.1%; in [19] it was 109%.

As for `O=C(O)COc1ccc(Cl)c(Cl)c1`, the growth in assay [1] is 126%; in assay [2], 109%; in assay [3], 124%; in assay [4], 115%; in assay [5], 108%; in [6] it was 117%. Moreover, the growth was 103% in [7]; 104% in [8]; 104% in assay [9]; 111% in [10]; 112% in assay [11]; 107% in assay [12]. Moreover, the growth in assay [13] was 117%; in assay [14] it was 108%; in [15], 100%; in assay [16] it was 105%; in [17], 104%; in [18] it was 97.9%. Also, the growth in assay [19] was 116%.

As to `COc1ccc2c(c1)c(/C(O)=C1\COC(=O)C1=O)cn2Cc1ccc(F)cc1`, the growth is 139% in assay [1]; 86.6% in [2]; 106% in assay [3]; 94.1% in assay [4]; 104% in assay [5]; 103% in [6]. Moreover, the growth in assay [7] is 93.3%; in [8], 102%; in [9], 95.8%; in [10], 87.8%; in [11] it was 115%; in assay [12] it was 104%. Further, the growth was 100% in assay [13]; 101% in assay [14]; 89.7% in assay [15]; 97.9% in assay [16]; 88.9% in assay [17]; 100% in [18]. Moreover, the growth in [19] is 105%.

`CCCCNC(=O)c1cc([N+](=O)[O-])cc(C2CCCCC2)c1O`: the growth in assay [1] is 57.6%; in assay [2] it was 28.2%; in assay [3], 1.91% (active); in assay [4] it was 31.4%; in assay [5], 42%; in assay [6], 43.9%. In addition, the growth is 15.9% in [7]; 47.9% in assay [8]; 24.6% in [9]; 42.7% in [10]; 69.7% in [11]; 58.6% in [12]. For the same compound, the growth is 40.3% in assay [13]; 24.1% in [14]; 27.1% in assay [15]; -12.6% (active) in [16]; 36.2% in assay [18]; 34.3% in assay [19].

On to `CCNc1ccc(-c2nc3ccccc3n3cccc23)cc1`, for which the growth in [1] is 86.7%; in [2] it was 67.6%; in [3], 92.2%; in assay [4] it was 55.8%; in assay [5], 87.7%; in assay [6], 83.9%. Further, the growth in assay [7] is 69%; in assay [8], 93.5%; in [9] it was 84.9%; in assay [10], 82.5%; in assay [11], 80%; in assay [12] it was 67.6%. Besides, the growth is 92.2% in assay [13]; 82.9% in assay [14]; 71.2% in assay [16]; 73.4% in assay [18]; 86.5% in assay [19].

Values taken from PubChem BioAssay (NCI).
